High-throughput results as filed in PubChem.
TGFb SMAD3 inh: qHTS for Inhibitors of TGF-b; HepG2 CAGA-GFP TGF-b/SMAD3 reporter, GFP fluorescence, 18 h; TGF-beta stimulated, 500 pg/mL final; 1.2% of 410,000 active; Potency, µM (top dose mostly 46.1 µM), for the others: top-dose activity, negative = inhibition, actives largely listed as inhibitors; note: potency is the fitted concentration of half-maximal effect; % is set by controls: 0 for no effect and ±100 for the full control effect; nearly all actives have a fitted effect of over 65% in size
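Cell-based qHTS in HEPG2 carrying a CAGA-GFP Smad reporter; compounds added before 500 pg/mL final TGF-beta, 18 h incubation at 37 degrees C, GFP fluorescence quantified per cell by imaging cytometry.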
ASM inhibitor: Inhibitors of Secretory Acid Sphingomyelinase (S-ASM): qHTS; Sphingomyelin phosphodiesterase (Homo sapiens), P17405; placental ASM, HMU-PC fluorogenic substrate, 60 min; Potency, µM (doses to about 57.5 µM), for the others: top-dose activity change, negative = inhibition, usual class: inhibitors; 0.006% of 340,000 active; AID 504937, 2011; note: potency is the fitted concentration of half-maximal effect
Target sequence (P17405 47-631 limits assumed): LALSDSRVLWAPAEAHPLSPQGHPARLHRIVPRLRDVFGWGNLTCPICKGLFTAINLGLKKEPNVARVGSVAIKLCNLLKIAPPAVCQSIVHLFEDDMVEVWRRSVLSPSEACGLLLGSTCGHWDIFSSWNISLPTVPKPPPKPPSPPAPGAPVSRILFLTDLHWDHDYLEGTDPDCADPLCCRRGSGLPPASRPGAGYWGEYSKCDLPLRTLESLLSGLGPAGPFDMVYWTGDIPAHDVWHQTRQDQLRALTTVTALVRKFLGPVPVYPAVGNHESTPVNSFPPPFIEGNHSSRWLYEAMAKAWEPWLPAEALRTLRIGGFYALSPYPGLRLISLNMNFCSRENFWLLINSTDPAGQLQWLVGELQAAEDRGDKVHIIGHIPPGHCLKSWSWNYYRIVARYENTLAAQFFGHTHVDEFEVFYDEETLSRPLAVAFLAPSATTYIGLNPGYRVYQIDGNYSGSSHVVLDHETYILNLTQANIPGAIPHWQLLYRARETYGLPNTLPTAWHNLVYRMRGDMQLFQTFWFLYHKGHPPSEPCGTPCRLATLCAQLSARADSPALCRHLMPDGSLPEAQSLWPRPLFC
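Steps: dispense placental human ASM, pin compound, wait 10 min at room temperature, add HMU-PC0 substrate at 9 uM final, incubate 60 min at 37 °C, add stop solution raising pH to 10, read fluorescence.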
IL-1B inflam inh: qHTS for Inhibitors of Inflammasome Signaling: IL-1-beta AlphaLISA Primary Screen. activity change, % at 57.5 µM. THP-1 LPS/ATP IL-1B secretion, AlphaLISA, 16 h; stronger effect = lower value. 4.7% of 360,000 active; in the data active = activity change below about -50%; inconclusive = mostly about -30% to -49%; note: % is set by controls: 0 for no effect and ±100 for the full control effect
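THP-1 cells pretreated 1 hr with compounds (up to 57.5 uM final), then stimulated with LPS (250 ng/mL final) plus ATP (1.25 mM final); secreted IL-1B measured by AlphaLISA after 16 hr, decreased signal indicating inhibition.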
TDP1 cell noCPT: qHTS for Inhibitors of human tyrosyl-DNA phosphodiesterase 1 (TDP1): qHTS in cells in absence of CPT. DT40 Tdp1-/- hTDP1 cells, no CPT, ATP luminescence, 48 h. Potency, µM (titrated, usually from 46.2 µM), without a hit: top-dose activity change, negative = growth inhibition, usual class: inhibitors. 15% of 420,000 active. AID 686978, 2013; note: potency is the fitted concentration of half-maximal effect; % is set by controls: 0 for no effect and ±100 for the full control effect; nearly all actives have a fitted effect of over 55% in size
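Growth of hTDP1-complemented DT40 Tdp1-knockout cells is measured by ATP luminescence after at least 48 hr compound exposure at 37 °C, with DMSO substituting for the 20 nM CPT used in the parallel screen.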
HepG2 viability: qHTS for Inhibitors of TGF-b: Cytotox Counterscreen; HepG2 CAGA-GFP viability, ATP luminescence, 18 h; Potency, µM (series often up to 46.1 µM), for the others: at the highest dose activity change, negative = cytotoxicity, actives largely listed as cytotoxic; 0.76% of 410,000 active; AID 588856, 2011; note: potency is the fitted concentration of half-maximal effect
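HepG2 CAGA-GFP cells (1000/well, DMEM with 1% FBS) received compound, then TGF-beta at 500 pg/mL final, and were incubated 18 hours at 37 degrees C. Viability was read by CellTiter-Glo luminescence. Media-only wells were set as complete cell-killing and DMSO as no toxicity.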
DT40 TDP1 CPT: qHTS for Inhibitors of human tyrosyl-DNA phosphodiesterase 1 (TDP1): qHTS in cells in presence of CPT; chicken DT40 Tdp1-/-;hTDP1 cells + 20 nM CPT, ATP luminescence, 48 h; Potency, µM (highest dose often 46.2 µM), for inactives: top-dose activity change, negative = growth inhibition, usual class: inhibitors; 12% of 420,000 active; AID 686979, 2013; note: potency is the fitted concentration of half-maximal effect; % is set by controls: 0 for no effect and ±100 for the full control effect; nearly all actives have a fitted effect of over 55% in size
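Chicken DT40 Tdp1-/- cells stably complemented with human TDP1 were seeded at 400 cells/well in medium containing 20 nM camptothecin, exposed to pin-transferred compounds, and grown at 37 °C for at least 48 hr. Viability was read as ATP luminescence.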
* marks the source's active call; other numbers are inactive results; u = inconclusive; x = no result shown. The list is not random: actives were taken first. Their share in the collection is about 19%. Unless noted, calls come from the whole dose curve; as a rule, active = well fitted curve in the direction sought with a large enough effect; inconclusive = small, poorly fitted or top-dose-only effect, or another doubt; inactive = no such curve, though single readings can be large; an effect the other way counts as inactive or inconclusive.

SMILES	TGFb SMAD3 inh	ASM inhibitor	IL-1B inflam inh	TDP1 cell noCPT	HepG2 viability	DT40 TDP1 CPT
O=C(OC1CCOC1=O)c1ccc(NS(=O)(=O)c2cccs2)cc1 (configuration not stated)	15.3%	-0.8%	11.2	-8.4%	-3.0%	-18.5%
CCOc1ccc(/C=C/c2c([N+](=O)[O-])c(=O)n(C)c(=O)n2C)cc1	4.8%	-7.8%	-93.3*	u	-1.1%	13.2%
Cc1occc1-c1nnc(SCC(=O)Nc2ccccc2N2CCCCC2)n1C	-11.4%	-0.4%	-52.8*	18.4µM*	-12.1%	18.4µM*
CC1CCC2C(=O)N(c3ccc(NC4CCN(Cc5ccccc5)CC4)c([N+](=O)[O-])c3)C(=O)C2C1 (configuration not stated)	3.8%	-3.2%	-12.6	16.4µM*	-21.4%	u
Cc1cc(C)c(OCC(=O)N(Cc2ccc(N(C)C)cc2)C2CCS(=O)(=O)C2)c(C)c1 (configuration not stated)	8.5%	0.9%	-72.4*	23.1µM*	10.7%	-7.4%
O=C(O)C1=C[C@H](c2ccc(F)cc2)C[C@H](OCc2ccc(CO)cc2)O1	8.1%	0.0%	19.3	3.2%	4.2%	-2.2%
Cc1ccc(C)c(S(=O)(=O)N2CCCC2CNC(=O)C(=O)NCCN2CCOCC2)c1 (configuration not stated)	12.6%	4.2%	-13.8	-15.0%	5.6%	4.0%
O=C(CCCn1c(=O)c2sccc2n(Cc2ccc(F)cc2Cl)c1=O)NCc1ccc2c(c1)OCO2	5.4%	x	x	-29.7%	13.2%	-4.4%
COc1ccc(OC)c(NC(=O)c2cc3ccccc3o2)c1	13.9%	1.4%	-3.1	-0.9%	-25.7%	-20.2%
Cc1ccc(/C=N/NC(=O)c2ccncc2)s1	-0.2%	0.0%	21.7	14.6µM*	7.0%	6.51µM*
COCCCNc1ncnc2c1c(-c1ccccc1)cn2-c1ccc(C)c(Cl)c1	3.8%	x	x	u	0.3%	18.4µM*
O=C(N/N=C/c1ccc(Cl)cc1Cl)c1ccc2nc[nH]c2c1	-26.2%	-1.6%	-19.2	u	-25.2%	u
CCN1C(=O)[C@@H]2[C@@H](c3ccc(-c4ccc(F)cc4)cc3)N3CCCC[C@@]3(C(=O)OC)[C@@H]2C1=O	-13.6%	-19.0%	10.6	23.1µM*	-17.2%	u
Cc1ccc(C(c2c(O)cc(C)n(Cc3ccco3)c2=O)N2CCC(C)CC2)cc1 (configuration not stated)	u	x	x	-13.1%	3.3%	2.5%
COc1ccc2c(COC(=O)CCS(=O)(=O)c3ccc(C)cc3)cc(=O)oc2c1	-1.9%	x	5.7	-4.6%	3.7%	4.7%
Cc1ccc(NC(=O)CCCN2C(=O)COc3ccc(C)cc32)c(Cl)c1	x	x	x	7.31µM*	-34.3%	u
COc1cc(N2N=C(c3ccccc3)CC2c2ccccc2)c(C=O)cc1C=O (configuration not stated)	6.8%	187.0%	8.2	18.4µM*	4.9%	u
CCCc1c(-c2cccc(Cl)c2)ncn1Cc1cccc(-c2ccccc2)c1	x	x	-6.4	18.4µM*	x	20.6µM*
C=CCC[C@H](Cc1ccc(F)cc1)C(=O)OC[C@H](Cc1c[nH]c2ccccc12)NC(=O)[C@@H](CC=C)CC(=O)N[C@H](CO)Cc1ccccc1	12.6µM*	u	u	-80.8%	-107.0%	u
O=C(NCCCN1CCOCC1)/C(=C/c1ccc(-c2cccc([N+](=O)[O-])c2)o1)NC(=O)c1ccccc1	-2.2%	x	u	u	-33.2%	u
COc1ccc2nc(NC(=O)C3CCN(C(=O)c4ccco4)CC3)sc2c1	-10.1%	-2.4%	u	u	-3.6%	0.0%
COc1ccc(S(=O)(=O)N(CCC(N)=O)Cc2ccco2)cc1OC	8.3%	7.4%	2.0	-11.8%	22.3%	7.0%
COc1ccc(NC(=O)CCOc2ccc(C)cc2)cc1S(=O)(=O)N1CCCCC1	u	u	-12.1	u	-8.7%	u
